Measured values reported in PubChem BioAssay.
The list shows a part of the results. Active and inactive are the calls of the source. Rule as the data show it, unless noted: active = inhibition above about 25%; inactive = the rest.

Assays:
[1] = target: Nuclear receptor coactivator 3 (Homo sapiens) (UniProt Q9Y6Q9); assay: NCOA3 GAL4-fusion reporter inhibition – cell-based, luminescence, quadruplicate, confirmation (AID 588792;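 active = mean inhibition over 43.08%, the solvent-only control mean plus 3 SD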;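 also: 0% = DMSO treated cells and 100% = gossypol at 36 µM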); details: HEK293 GAL4-SRC3 luciferase reporter, at 3.6 µM, stronger effect = higher value
Chain of Nuclear receptor coactivator 3 (Homo sapiens) (Q9Y6Q9 whole entry, looked up, the tested form may be a part): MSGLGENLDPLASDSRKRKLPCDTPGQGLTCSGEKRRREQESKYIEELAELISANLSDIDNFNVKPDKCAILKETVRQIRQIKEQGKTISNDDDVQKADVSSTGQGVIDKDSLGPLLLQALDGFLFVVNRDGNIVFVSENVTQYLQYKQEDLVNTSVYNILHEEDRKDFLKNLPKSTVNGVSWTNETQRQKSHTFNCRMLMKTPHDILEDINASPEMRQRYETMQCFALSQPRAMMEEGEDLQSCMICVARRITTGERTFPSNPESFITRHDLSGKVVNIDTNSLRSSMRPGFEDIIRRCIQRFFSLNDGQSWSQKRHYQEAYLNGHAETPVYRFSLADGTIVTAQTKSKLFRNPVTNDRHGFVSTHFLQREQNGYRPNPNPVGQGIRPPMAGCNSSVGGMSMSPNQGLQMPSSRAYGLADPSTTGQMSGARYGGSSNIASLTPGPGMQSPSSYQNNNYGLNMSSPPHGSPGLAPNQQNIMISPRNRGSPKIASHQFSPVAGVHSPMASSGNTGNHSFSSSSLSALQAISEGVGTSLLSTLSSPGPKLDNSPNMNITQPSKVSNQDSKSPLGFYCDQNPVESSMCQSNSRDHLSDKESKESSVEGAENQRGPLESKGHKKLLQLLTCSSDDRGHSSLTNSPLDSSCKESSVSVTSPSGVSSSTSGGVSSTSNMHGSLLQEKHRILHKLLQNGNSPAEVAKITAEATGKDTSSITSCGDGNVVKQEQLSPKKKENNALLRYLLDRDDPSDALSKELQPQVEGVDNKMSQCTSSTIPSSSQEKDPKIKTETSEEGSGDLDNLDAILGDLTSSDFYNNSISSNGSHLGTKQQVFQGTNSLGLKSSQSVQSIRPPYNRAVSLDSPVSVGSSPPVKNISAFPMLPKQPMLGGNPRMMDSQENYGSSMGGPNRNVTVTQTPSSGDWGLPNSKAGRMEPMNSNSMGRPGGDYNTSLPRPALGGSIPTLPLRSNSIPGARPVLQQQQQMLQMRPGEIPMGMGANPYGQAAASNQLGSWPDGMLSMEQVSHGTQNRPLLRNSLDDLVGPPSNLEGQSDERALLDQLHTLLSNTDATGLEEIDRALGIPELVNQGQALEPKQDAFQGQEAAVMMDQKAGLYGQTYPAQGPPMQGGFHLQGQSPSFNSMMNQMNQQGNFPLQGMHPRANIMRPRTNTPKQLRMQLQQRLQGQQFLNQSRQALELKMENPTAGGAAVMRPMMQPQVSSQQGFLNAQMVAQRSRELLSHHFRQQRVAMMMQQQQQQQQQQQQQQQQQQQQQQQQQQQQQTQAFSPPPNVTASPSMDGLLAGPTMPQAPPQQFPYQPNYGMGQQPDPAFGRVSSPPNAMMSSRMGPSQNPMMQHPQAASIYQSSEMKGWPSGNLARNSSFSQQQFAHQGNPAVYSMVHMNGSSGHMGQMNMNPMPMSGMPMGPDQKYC

[2] = tested on: transactivating tegument protein VP16 (Human herpesvirus 1), Gal4-VP16 luciferase reporter; assay: repression of VP16-driven luciferase reporter – cell-based, luminescence, high throughput, counter-screen for SRC3 inhibitor project (AID 588794; in the data active = inhibition above about 30%); details: mammalian cells, at 3.6 µM, stronger effect = higher value
[3] = target: Nuclear receptor coactivator 1 (Homo sapiens) (UniProt Q15788); assay: NCOA1 GAL4-fusion reporter inhibition – cell-based, luminescence, quadruplicate, confirmation (AID 588820;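 active = mean inhibition above 46.68%, the untreated control wells mean plus 3 SD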;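 also: 0% = DMSO wells and 100% = gossypol 36 µM treated wells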); details: HEK293 GAL4-SRC1 luciferase reporter, at 3.6 µM, stronger effect = higher value
Chain of Nuclear receptor coactivator 1 (Homo sapiens) (Q15788 whole entry, looked up, the tested form may be a part): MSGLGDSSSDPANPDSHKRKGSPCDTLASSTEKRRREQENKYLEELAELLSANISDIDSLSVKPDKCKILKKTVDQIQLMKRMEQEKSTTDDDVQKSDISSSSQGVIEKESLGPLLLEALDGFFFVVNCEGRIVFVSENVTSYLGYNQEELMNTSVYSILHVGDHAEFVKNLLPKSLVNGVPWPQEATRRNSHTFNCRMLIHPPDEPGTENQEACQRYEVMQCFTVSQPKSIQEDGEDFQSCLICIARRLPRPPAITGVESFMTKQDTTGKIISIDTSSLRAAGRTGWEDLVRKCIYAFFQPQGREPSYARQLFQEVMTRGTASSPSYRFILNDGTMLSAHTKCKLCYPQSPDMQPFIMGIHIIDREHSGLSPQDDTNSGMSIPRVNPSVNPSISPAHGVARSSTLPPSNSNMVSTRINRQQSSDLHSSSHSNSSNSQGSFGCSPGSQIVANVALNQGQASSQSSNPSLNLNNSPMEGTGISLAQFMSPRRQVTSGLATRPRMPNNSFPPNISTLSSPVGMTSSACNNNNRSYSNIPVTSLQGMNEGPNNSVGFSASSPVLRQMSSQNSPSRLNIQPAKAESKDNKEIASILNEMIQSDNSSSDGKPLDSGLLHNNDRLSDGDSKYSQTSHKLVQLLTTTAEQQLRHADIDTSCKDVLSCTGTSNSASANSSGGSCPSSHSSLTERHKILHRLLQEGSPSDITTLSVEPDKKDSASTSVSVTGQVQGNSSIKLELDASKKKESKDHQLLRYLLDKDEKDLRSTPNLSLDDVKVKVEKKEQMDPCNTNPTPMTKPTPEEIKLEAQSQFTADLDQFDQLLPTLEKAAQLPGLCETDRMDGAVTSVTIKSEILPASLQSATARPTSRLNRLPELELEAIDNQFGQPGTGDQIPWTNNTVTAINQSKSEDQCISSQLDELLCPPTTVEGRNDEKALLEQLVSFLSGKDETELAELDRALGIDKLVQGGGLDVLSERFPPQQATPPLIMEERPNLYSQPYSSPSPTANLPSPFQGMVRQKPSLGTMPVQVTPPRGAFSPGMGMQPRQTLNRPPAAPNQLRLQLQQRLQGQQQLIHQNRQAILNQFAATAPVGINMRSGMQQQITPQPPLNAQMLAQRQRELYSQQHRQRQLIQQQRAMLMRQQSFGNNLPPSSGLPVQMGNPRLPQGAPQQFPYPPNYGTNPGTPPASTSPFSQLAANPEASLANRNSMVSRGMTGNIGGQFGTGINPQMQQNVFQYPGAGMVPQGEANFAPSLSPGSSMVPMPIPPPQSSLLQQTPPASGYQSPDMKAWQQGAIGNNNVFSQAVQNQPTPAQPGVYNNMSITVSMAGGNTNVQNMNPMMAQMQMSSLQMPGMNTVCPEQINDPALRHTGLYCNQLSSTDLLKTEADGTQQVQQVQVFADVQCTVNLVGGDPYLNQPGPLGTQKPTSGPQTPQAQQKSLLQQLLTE

[4] = repression of VP16-driven luciferase reporter – cell-based, luminescence, high throughput, counter-screen for SRC1 inhibitor project (AID 588824); details: cell-based VP16 transactivation luciferase luminescence; at 3.6 µM; stronger effect = higher value
[5] = StAR promoter reporter inhibitors, counter-screen for LRH-1 inverse agonist project, cell-based, luminescence, high throughput (AID 651611; in the data active = inhibition above about 28%); details: StAR promoter luciferase reporter counterscreen, at 3.6 µM, stronger effect = higher value
[6] = target: Nuclear receptor subfamily 5 group A member 2 (Homo sapiens) (UniProt O00482); assay: NR5A2 activity suppression in reporter cells – cell-based, luminescence, confirmation (AID 651613; in the data active = inhibition above about 42%;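 also: HEK293T cells co-transfected with LRH-1 and StAR promoter luciferase reporter; 0% = vehicle wells and 100% = parental cells lacking receptor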); details: cell-based LRH-1 luciferase reporter, inverse agonism; at 3.6 µM; stronger effect = higher value
Chain of Nuclear receptor subfamily 5 group A member 2 (Homo sapiens) (O00482 whole entry, looked up): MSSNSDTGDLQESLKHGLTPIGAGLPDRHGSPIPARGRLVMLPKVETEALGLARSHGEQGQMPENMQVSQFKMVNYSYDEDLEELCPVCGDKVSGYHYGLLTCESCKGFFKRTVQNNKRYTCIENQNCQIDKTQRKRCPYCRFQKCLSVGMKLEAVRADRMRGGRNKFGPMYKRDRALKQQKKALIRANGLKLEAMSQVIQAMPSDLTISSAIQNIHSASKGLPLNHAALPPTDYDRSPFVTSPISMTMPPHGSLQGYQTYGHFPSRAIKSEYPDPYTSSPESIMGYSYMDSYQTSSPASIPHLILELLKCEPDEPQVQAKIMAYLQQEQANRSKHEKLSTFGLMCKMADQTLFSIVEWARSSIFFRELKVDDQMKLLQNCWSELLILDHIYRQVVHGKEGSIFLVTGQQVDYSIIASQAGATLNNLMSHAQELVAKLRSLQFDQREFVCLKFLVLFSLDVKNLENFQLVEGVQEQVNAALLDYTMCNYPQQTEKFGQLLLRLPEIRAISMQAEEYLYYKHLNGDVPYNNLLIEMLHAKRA

[7] = target: Steroidogenic factor 1 (Homo sapiens) (UniProt Q13285); assay: inverse agonism at SF1 nuclear receptor – cell-based, luminescence, high throughput, counter-screen for LRH-1 inverse agonist project (AID 651614; in the data active = inhibition above about 44%;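 also: cells cotransfected with StAR promoter reporter and SF1 expression vector; 0% = vehicle on cells with receptor and 100% = vehicle on cells lacking receptor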); details: cell-based SF1 luciferase reporter, at 3.6 µM, stronger effect = higher value
[8] = compounds suppressing VP16-driven luciferase signal – cell-based, luminescence, high throughput, counter-screen for LRH-1 inverse agonist project (AID 651615; in the data active = inhibition above about 33%); details: Gal4-VP16 luciferase reporter cells, at 3.6 µM, stronger effect = higher value
[9] = tested on: transactivating tegument protein VP16 (Human herpesvirus 1); assay: compounds suppressing VP16-driven luciferase signal – cell-based, luminescence, single concentration, counter-screen for SRC2 inhibitor project (AID 652007; in the data active = inhibition above about 36%); details: cell-based VP16 transactivation luciferase reporter, at 8.9 µM, stronger effect = higher value
[10] = target: Nuclear receptor coactivator 2 (Homo sapiens) (UniProt Q15596); assay: inhibition of GAL4-SRC2 driven luciferase expression – cell-based, luminescence, HEK293, triplicate, confirmation (AID 652008;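 active = mean inhibition above 46.5%, the solvent-only control mean plus 3 SD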;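 also: 0% = DMSO-treated cells and 100% = Gossypol at 36 µM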); details: HEK293 GAL4-SRC2 luciferase reporter, at 8.9 µM, stronger effect = higher value
Chain of Nuclear receptor coactivator 2 (Homo sapiens) (Q15596 whole entry, looked up, the tested form may be a part): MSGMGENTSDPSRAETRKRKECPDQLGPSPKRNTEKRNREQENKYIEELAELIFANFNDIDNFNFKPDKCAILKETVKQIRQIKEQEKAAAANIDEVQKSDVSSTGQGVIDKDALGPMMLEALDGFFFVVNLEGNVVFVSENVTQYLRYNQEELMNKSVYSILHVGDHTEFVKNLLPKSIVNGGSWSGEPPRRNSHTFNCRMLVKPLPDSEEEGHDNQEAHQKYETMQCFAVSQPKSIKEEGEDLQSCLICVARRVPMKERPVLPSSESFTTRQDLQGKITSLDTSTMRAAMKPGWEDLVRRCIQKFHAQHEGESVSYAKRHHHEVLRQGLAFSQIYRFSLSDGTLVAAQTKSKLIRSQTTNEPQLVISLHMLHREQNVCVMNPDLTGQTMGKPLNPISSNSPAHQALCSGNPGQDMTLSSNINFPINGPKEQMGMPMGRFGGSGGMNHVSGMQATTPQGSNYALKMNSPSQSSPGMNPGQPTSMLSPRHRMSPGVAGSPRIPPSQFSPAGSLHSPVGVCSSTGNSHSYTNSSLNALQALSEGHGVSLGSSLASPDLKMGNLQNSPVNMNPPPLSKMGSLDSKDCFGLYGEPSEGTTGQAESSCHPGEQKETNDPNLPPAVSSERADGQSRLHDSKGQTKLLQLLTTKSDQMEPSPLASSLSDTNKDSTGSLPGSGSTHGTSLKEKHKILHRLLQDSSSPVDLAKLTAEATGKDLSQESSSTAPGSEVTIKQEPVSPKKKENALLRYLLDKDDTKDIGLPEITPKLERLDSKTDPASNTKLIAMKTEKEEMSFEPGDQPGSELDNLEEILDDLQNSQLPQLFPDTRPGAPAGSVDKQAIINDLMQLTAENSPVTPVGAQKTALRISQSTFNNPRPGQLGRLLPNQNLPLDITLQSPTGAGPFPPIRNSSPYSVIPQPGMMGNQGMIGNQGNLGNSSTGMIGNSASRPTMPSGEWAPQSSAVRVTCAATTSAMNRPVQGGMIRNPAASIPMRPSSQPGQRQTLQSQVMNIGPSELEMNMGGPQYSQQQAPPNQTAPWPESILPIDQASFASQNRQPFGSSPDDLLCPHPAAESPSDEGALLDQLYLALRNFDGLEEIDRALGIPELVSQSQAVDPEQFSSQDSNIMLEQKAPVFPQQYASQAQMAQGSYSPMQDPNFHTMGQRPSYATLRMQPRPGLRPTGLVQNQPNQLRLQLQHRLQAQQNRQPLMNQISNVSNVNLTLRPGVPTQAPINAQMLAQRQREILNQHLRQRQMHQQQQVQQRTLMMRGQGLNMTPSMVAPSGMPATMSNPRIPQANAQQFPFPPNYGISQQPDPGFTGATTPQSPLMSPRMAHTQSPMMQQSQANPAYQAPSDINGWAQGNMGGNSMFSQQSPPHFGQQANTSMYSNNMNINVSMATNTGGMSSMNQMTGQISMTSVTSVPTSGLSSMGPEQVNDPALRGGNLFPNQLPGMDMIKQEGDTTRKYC

[11] = reduced OD of V66 E. coli with T4 gene 2 phage – absorbance, RecBCD inhibitor project, confirmation (AID 651982;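 active = mean inhibition over triplicates exceeding the hit threshold derived in the original primary screen, cut at about 11% in these data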); details: E. coli V66 + T4 2- phage, growth OD; at 11.9 µM; stronger effect = higher value
[12] = bacterial growth inhibition – absorbance, high throughput, counter-screen for RecBCD inhibitor project (AID 651983; in the data active = inhibition above about 20%;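 also: E. coli strain V66 grown with compound alone and no phage infection; 0% = bacteria with DMSO vehicle only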); details: E. coli viability, absorbance (OD) growth; at 11.9 µM; stronger effect = higher value
[13] = reduced optical density, T4-challenged addAB+ bacteria – absorbance, E. coli V3065, T4 phage, counter-screen for RecBCD inhibitor project, confirmation (AID 651984;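 active = mean inhibition above the solvent-only control wells' mean plus 3 SD, cut at about 22% in these data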;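 also: higher means less bacterial growth from phage killing when AddAB is blocked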); details: E. coli expressing H. pylori AddAB + T4 phage, OD growth; at 11.9 µM; stronger effect = higher value; gene 2 mutant T4, recBCD-deleted host

Measured: inhibition

NC(=S)NN=Cc1nccc2c(C(F)(F)C(F)(F)C(F)(F)F)cccc12
active: [1] 93.5% | [2] 87.2% | [3] 85.5% | [4] 88.5% | [5] 92.3% | [6] 107% | [7] 95.6% | [8] 82.1%
inactive: [9] -16.1% | [10] 18.2%

COc1ccccc1C(=O)Nc1nc2ccccc2[nH]1
active: [1] 79.4% | [2] 72.7% | [3] 58.5% | [4] 75.2% | [5] 75.3% | [6] 75.4% | [7] 83.8% | [8] 66.3% | [9] 89.6% | [10] 93.8%

COc1cc(C=CC(=O)c2cc(OC)c(OC)c(OC)c2)cc(OC)c1OC
active: [1] 72.3% | [2] 57.4% | [4] 46.4% | [5] 73.1% | [6] 67.1% | [7] 76.1% | [8] 69.1% | [9] 47.7% | [10] 73%
inactive: [3] 38.1%

COc1cccc2c1C(=O)c1c(O)c3c(c(O)c1C2=O)CC(O)(C(C)=O)CC3OC1CC(N(C)C)C(O)C(C)O1 (configuration not stated)
inactive: [9] 29.4% | [10] 45.5%
active: [1] 94.2% | [2] 95.8% | [3] 73.9% | [4] 95.3% | [5] 80% | [6] 104% | [7] 94.5% | [8] 96.3%

COC1=CC(=O)c2nc(Cl)ccc2C1=O
active: [1] 67.8% | [2] 55.1% | [4] 60.7% | [5] 56.2% | [6] 65.1% | [7] 70% | [8] 72.2% | [10] 89.5%
inactive: [3] -9.24% | [9] 24.5%

COc1ccccc1C(=O)N(CCC1CCCN1C)c1nc2ccccc2s1 (configuration not stated)
inactive: [1] 38.7% | [2] 14.6% | [3] -24.3% | [4] -21.5% | [5] -41.5% | [6] -79.1% | [7] -54.7% | [8] -44.3% | [9] 11.8%
active: [10] 53.8%

O=C(NCCc1ccccc1F)c1ccc2c(c1)OCCO2
active: [1] 67.2% | [2] 57.6% | [4] 54.6% | [5] 65.5% | [6] 55.3% | [7] 72.4% | [8] 60.5% | [9] 74.1% | [10] 89.9%
inactive: [3] -11.5%

O=C(CC(Nc1ccc(Cl)cc1Cl)C(=O)O)c1ccccc1 (configuration not stated)
active: [1] 52.3% | [10] 57.9%
inactive: [2] 18.1% | [3] -4.19% | [4] -13.2% | [9] 18.8%

C(=N\Nc1ccc2ccccc2n1)/c1ccc2c(c1)OCCO2
active: [9] 44.3% | [10] 83.2%
inactive: [1] 34.6% | [2] 24.2% | [3] -49.9% | [4] -11.3%

CCOc1ccc(/C=C2\SC(=S)N(CCCC(=O)NCCCN3CCOCC3)C2=O)cc1
inactive: [1] 29.9% | [2] 10.6% | [3] 22.1% | [4] 7.63%
active: [9] 59.8% | [10] 90%

COc1ccc(Cc2nnc(N/N=C/c3ccccc3O)[nH]c2=O)cc1OC
active: [1] 84.5% | [2] 77% | [3] 76.7% | [4] 82.6%
inactive: [9] 21.2% | [10] 38.8%

COc1ccccc1/C=C/C(=O)c1c2c(c(C)[nH]c1=O)CCCC2
inactive: [9] 34.1% | [10] 39%
active: [1] 46.6% | [2] 49.9% | [3] 59% | [4] 44.1%

CC(O)CC(=O)OC[C@]12CC[C@H]3[C@@](C)(CC[C@H]4C(C)(C)CCC[C@]34C)[C@@H]1CC(C1=CC(=O)OC1O)O2 (some centres not stated)
active: [2] 53.4% | [4] 43.4% | [5] 51.2% | [6] 76.6% | [7] 80.5% | [8] 75.2% | [9] 50.6%
inactive: [1] 30.2% | [3] 31% | [10] -41%

CC1CCCCN1c1ncnc(N)c1[N+](=O)[O-] (configuration not stated)
active: [1] 61.7% | [2] 35.2% | [3] 50.6% | [4] 36.8%
inactive: [9] 4.43% | [10] 44.8%

Cn1nnnc1Sc1ncnc2scc(-c3cccc(Br)c3)c12
inactive: [1] 31.4% | [3] 43.3% | [9] 9.2%
active: [2] 43.7% | [4] 47.5% | [10] 55.7%

C=C1C(=O)OC2CC1C(O)CC(C)=CCCC(C)=CC(O)CC2C (configuration not stated)
active: [2] 42.7% | [4] 49.7% | [10] 50.8%
inactive: [1] 22.9% | [3] 27.9% | [9] 23.9%

COc1cc([C@@H]2c3cc4c(cc3[C@@H](O[C@@H]3O[C@@H]5CO[C@@H](C)O[C@H]5[C@H](O)[C@H]3O)[C@H]3COC(=O)[C@H]23)OCO4)cc(OC)c1O
active: [1] 64.4% | [3] 62.5% | [6] 69.3% | [7] 44.6%
inactive: [2] 8.66% | [4] 6.22%

Nc1nc(=S)c2ncn([C@@H]3O[C@H](CO)[C@@H](O)[C@H]3O)c2[nH]1
inactive: [2] 23.3% | [3] 11.8%
active: [1] 67.6% | [4] 29.9% | [6] 77.2% | [7] 48.2%

Cc1ccc(/C=N/NC(=O)C2=NNC(c3ccccc3)(c3ccccc3)C2)c(O)c1
active: [1] 71.4% | [2] 57.5% | [4] 51.8%
inactive: [3] 45.4% | [11] 3.86% | [12] 5.88% | [13] 5.05%

Cc1ccc(C(=O)Nc2cnc3ccccc3c2)cc1
active: [1] 44.4% | [9] 50.7% | [10] 84.9%
inactive: [2] 9.25% | [3] -70.2% | [4] 23.4%

CC(=O)/C(N=Nc1ccc2c(c1)OCCO2)=C(\C)O
inactive: [2] -50.6% | [3] 22.6% | [4] -66.6% | [9] -9.49%
active: [1] 45.3% | [10] 65.4%

Cc1nc2c(-c3ccc(Cl)cc3)cnn2c(N)c1-c1ccc(F)cc1
inactive: [1] 38% | [2] 24.5% | [3] -12% | [4] -6.2% | [9] 2.27%
active: [10] 53.7%

c1cc2c(cc1C1=NNC(=NC3CC3)SC1)OCCO2
active: [1] 52.8% | [2] 46.4% | [4] 38% | [9] 59.7% | [10] 79.5%
inactive: [3] 15.5%

CCCc1ccc(-c2ccc(/C=C/C(=O)O)cc2)nc1
active: [1] 76% | [2] 71.9% | [3] 70.6% | [4] 67.7% | [5] 77.9% | [6] 85.6% | [7] 76.9% | [8] 68.6% | [9] 85.7% | [10] 94.6%

COc1ccc(-c2cn[nH]c2-c2ccc(OC)cc2O)cc1
active: [1] 54.6% | [4] 29.9%
inactive: [2] 26.5% | [3] 46.3% | [9] 2.11% | [10] 25.8%

CC(C)(C)OC(=O)NCCCCCNC(=O)c1nc[nH]c1C(=O)NCCCCCNC(=O)OC(C)(C)C
active: [4] 35.1%
inactive: [1] 5.02% | [2] 13.7% | [3] -20% | [9] 24.2% | [10] 34.1%

O[C@@H]1[C@@H](O)C=C2CCN3Cc4cc5c(cc4[C@H]1C23)OCO5 (some centres not stated)
active: [1] 84.3% | [2] 77.5% | [3] 48.1% | [4] 76.7% | [6] 105% | [7] 93.4%
inactive: [9] 15.7% | [10] -13.8%

C[C@H]1O[C@@H](O[C@H]2[C@@H](O)C[C@H](O[C@H]3[C@@H](O)C[C@H](O[C@H]4CC[C@@]5(C)[C@H](CC[C@@H]6[C@@H]5C[C@@H](O)[C@]5(C)[C@@H](C7=CC(=O)OC7)CC[C@]65O)C4)O[C@@H]3C)O[C@@H]2C)C[C@H](O)[C@@H]1O
active: [1] 96.8% | [2] 88.6% | [3] 80.6% | [4] 87.5% | [6] 110% | [7] 97.7% | [9] 70.2% | [10] 55.2%

c1cc(-c2nnc3sc(C4CCCCC4)nn23)ccn1
active: [1] 62.6% | [2] 37.2% | [3] 58.2% | [4] 51%
inactive: [9] 0.17% | [10] 35.7%

COCCn1c(C)cc(C2=NNC(=NC3CC3)SC2)c1C
active: [1] 91.2% | [2] 87.2% | [3] 85.7% | [4] 86.1% | [9] 90.8% | [10] 96.7%

CNc1ncnc(Sc2nc(N)nc3nc[nH]c23)c1[N+](=O)[O-]
inactive: [2] 20.2% | [3] 26.8% | [4] 14.4% | [7] 25.1%
active: [1] 47.1% | [6] 52.6%

Clc1ccc(-c2csc(=Nc3cccnc3)n2CCCn2ccnc2)cc1Cl
active: [1] 53.9% | [2] 35.4% | [3] 49.7% | [4] 39% | [10] 63.7%
inactive: [9] 15.6%

C=CCOc1ccc(/C=C2\SC(=S)N(CCC(=O)O)C2=O)cc1
inactive: [1] 32.8% | [2] -27% | [3] 35.5% | [4] -38.4% | [9] -24.5%
active: [10] 91.5%

O=C(O)C1CC=CCC1C(=O)Nc1ccc2c(c1)OCCO2 (configuration not stated)
inactive: [1] -15.8% | [2] -7.19% | [3] -47.1% | [4] -8.13% | [9] -13.1% | [10] 6.92%

C=CC[n+]1c(-c2ccc(C)cc2)csc1Nc1ccc(NC(C)=O)cc1
active: [9] 62.2% | [10] 86.8%
inactive: [1] 29.6% | [2] -12.8% | [3] 4.13% | [4] -3.13%

CCc1ccc(/C=C2\SC(=S)N(CCCC(=O)NCCCN3CCOCC3)C2=O)cc1
inactive: [1] 42.4% | [2] 21.1% | [3] 35.1% | [4] 8.83%
active: [9] 82.6% | [10] 93.6%
